# “And” between values parts separate entries of the source, which are not always exact repeats. Equal entries are not always repeated. Results filed as inconclusive are left out. The source made the active and inactive calls. The calls were made as follows: active = hit-call score of the fitted dose curve at least 0.9, where 1 is the maximum; inconclusive = response in the unintended direction; inactive = score below 0.9.
# Assays:
# [1] = TOX21_p53_BLA_p2_viability: Viability Assessment in the Tox21 HCT-116 p53 Agonism Beta-lactamase Assay, Phase 2 (AID 2283591);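 also: actives lower the ATP signal meaning cytotoxicity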
# Procedure, shortened: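 Cytotoxicity readout: CellTiter-Glo ATP luminescence, 30 min at room temperature, after the beta-lactamase read. Cells were HCT116 exposed 16 h at 37C to compounds pin-transferred at 217-fold dilution from DMSO stocks.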
# [2] = molecular target: Cellular tumor antigen p53 (Homo sapiens) (UniProt P04637); assay: TOX21_p53_BLA_p2_ratio: Tox21 HCT-116 p53 Agonism Beta-lactamase Assay, Ratio, Phase 2 (AID 2283592)
# Chain of Cellular tumor antigen p53 (Homo sapiens) (P04637 whole entry, looked up): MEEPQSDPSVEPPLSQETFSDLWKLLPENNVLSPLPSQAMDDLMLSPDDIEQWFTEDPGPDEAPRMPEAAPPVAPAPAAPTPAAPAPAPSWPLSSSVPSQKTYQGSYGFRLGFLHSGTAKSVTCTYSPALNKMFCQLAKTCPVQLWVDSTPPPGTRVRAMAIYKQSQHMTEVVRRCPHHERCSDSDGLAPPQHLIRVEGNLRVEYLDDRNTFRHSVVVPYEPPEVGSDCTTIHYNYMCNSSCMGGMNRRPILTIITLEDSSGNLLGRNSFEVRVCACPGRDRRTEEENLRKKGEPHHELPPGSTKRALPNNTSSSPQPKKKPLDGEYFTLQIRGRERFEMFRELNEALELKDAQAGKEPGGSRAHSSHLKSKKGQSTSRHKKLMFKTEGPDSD
# Procedure, shortened: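 Readout: blue/green (460/530 nm) FRET emission ratio after 2 h CCF4-AM loading at room temperature, excitation 405 nm. HCT116 p53 bla cells, 16 h compound exposure at 37C, 5% CO2; agonist direction fitted against DMSO baseline.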
# [3] = TOX21_p53_BLA_p3_viability: Viability Assessment in the Tox21 HCT-116 p53 Agonism Beta-lactamase Assay, Phase 3 (AID 2283593);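 also: cells exposed to compound for 16 h before reading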
# Procedure, shortened: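 Cellular ATP was quantified by CellTiter-Glo luminescence, read after 30 min at room temperature. Beforehand, HCT116 cells (4000/well) received compound 5 h post-seeding, 217-fold diluted from DMSO, then incubated 16 h at 37C.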
# [4] = molecular target: Cellular tumor antigen p53 (Homo sapiens) (UniProt P04637); assay: TOX21_p53_BLA_p3_ratio: Tox21 HCT-116 p53 Agonism Beta-lactamase Assay, Ratio, Phase 3 (AID 2283596)
# Procedure, shortened: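 Cells were seeded at 4000/well, rested 5 h at 37C, then dosed with DMSO compound solutions (217-fold dilution) for 16 h. CCF4-AM substrate was loaded for 2 h at room temperature, and the 460/530 nm emission ratio was fitted for gain of signal versus DMSO.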
# [5] = TOX21_p53_BLA_p4_viability: Viability Assessment in the Tox21 HCT-116 p53 Agonism Beta-lactamase Assay, Phase 4 (AID 2283597);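 also: hits lower the luminescence signal meaning cytotoxicity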
# Procedure, shortened: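 ATP content by CellTiter-Glo luminescence, 30 min RT, read after the beta-lactamase ratio step. Cells: HCT116, 4000/well, compound added after 5 h, exposure 16 h at 37C. Signal loss = reduced viability.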
# [6] = molecular target: Cellular tumor antigen p53 (Homo sapiens) (UniProt P04637); assay: TOX21_p53_BLA_p5_ratio: Tox21 HCT-116 p53 Agonism Beta-lactamase Assay, Ratio, Phase 5 (AID 2283599)
# Procedure, shortened: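 Beta-lactamase reporter ratio (blue 460 nm over green 530 nm, 405 nm excitation) after 2 h CCF4-AM loading, in HCT-116 cells exposed 16 h at 37 C to compounds pinned at 217-fold dilution. Increases relative to DMSO baseline scored.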
# [7] = TOX21_p53_BLA_p5_viability: Viability Assessment in the Tox21 HCT-116 p53 Agonism Beta-lactamase Assay, Phase 5 (AID 2283600)
# Procedure, shortened: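 ATP luminescence (CellTiter-Glo, 30 min, RT) served as the viability read-out, with loss of signal indicating cytotoxicity. Compounds in DMSO were pinned at a 217-fold dilution onto 4000 cells/well and incubated 16 h, 37C.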
# [8] = molecular target: Cellular tumor antigen p53 (Homo sapiens) (UniProt P04637); assay: TOX21_p53_BLA_p4_ratio: Tox21 HCT-116 p53 Agonism Beta-lactamase Assay, Ratio, Phase 4 (AID 2283601)
# Procedure, shortened: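 Signal is the blue/green (460nm/530nm) ratio of cleaved versus uncleaved CCF4-AM substrate, read after 2 h substrate loading. Cells were HCT116 carrying the p53-responsive beta-lactamase reporter, dosed 16 h at 37C, 5% CO2; CellTiter-Glo measured in parallel.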
Structure (SMILES),outcome [1],outcome [2],outcome [3],outcome [4],outcome [5],outcome [6],outcome [7],outcome [8],AC50 [2],AC50 [4],AC50 [5],AC50 [6],AC50 [8],AC50 [1],AC50 [3],AC50 [7]
O=C(NCC1CCCCN1)c1cc(OCC(F)(F)F)ccc1OCC(F)(F)F (stereo not drawn),inactive,inactive,inactive,inactive,inactive,inactive,inactive,inactive,,,,,,,,
CCCC(C)c1ccccc1O (stereo not drawn),inactive,inactive,inactive,inactive,inactive,inactive,inactive,inactive,,,,,,,,
COc1c(C)c2c(c(O)c1C/C=C(\C)CCC(=O)OCCN1CCOCC1)C(=O)OC2,inactive,,inactive,,,,inactive,,0.139 µM (active),0.164 µM (active),0.805 µM (active),0.183 µM (active),0.194 µM (active),,,
CN(C)c1nc(N(C)C)nc(N(C)C)n1,inactive,inactive,inactive,inactive,inactive,inactive,inactive,inactive,,,,,,,,
CC1(C)C[C@@H]1C(=O)N/C(=C\CCCCSC[C@H](N)C(=O)O)C(=O)O,inactive,inactive,inactive,inactive,inactive,inactive,inactive,inactive,,,,,,,,
COc1cccc2c1[C@@H]1CN(CCCCn3c(=O)[nH]c4c(sc5ncc(-c6ccccc6)nc54)c3=O)C[C@@H]1CO2,,inactive,inactive,inactive,,inactive,inactive,inactive,,,43.3 µM (active),,,39.8 µM (active),,
Cc1ccc(S(=O)(=O)NC(=O)NC2CCCCCCC2)cc1,inactive,inactive,inactive,inactive,inactive,inactive,inactive,inactive,,,,,,,,
CC(=O)Oc1ccc(C2(c3ccc(OC(C)=O)cc3)C(=O)Nc3ccccc32)cc1,,,,,,,inactive,,540 nM (active) and 368 nM (active),641 nM (active) and 515 nM (active),580 nM (active) and 459 nM (active),663 nM (active) and 407 nM (active),555 nM (active) and 464 nM (active),781 nM (active) and 543 nM (active),633 nM (active) and 692 nM (active),
Clc1ccc(COC(Cn2ccnc2)c2ccc(Cl)cc2Cl)c(Cl)c1 (stereo not drawn),inactive,,inactive,inactive,inactive,inactive,inactive,inactive,17.3 µM (active),,,,,,,
N=C(N)c1ccc(OCCCOc2ccc(C(=N)N)cc2)cc1,inactive,inactive,inactive,inactive,inactive,inactive,inactive,inactive,,,,,,,,
O=C(N/N=C/c1ccccc1O)c1ccncc1,inactive,inactive,inactive,inactive,,inactive,inactive,inactive,,,8.16 µM (active),,,,,
CC12CCC(C[N+](C)(CCC[N+](C)(C)C)C1)C2(C)C (stereo not drawn),inactive,inactive,inactive,inactive,inactive,inactive,inactive,inactive,,,,,,,,
O=C(O)c1ccc(Cl)c(Cl)c1,inactive,inactive,inactive,inactive,inactive,inactive,inactive,inactive,,,,,,,,
CCCCCCCCCCOCC(O)CN (stereo not drawn),,inactive,inactive,inactive,,inactive,inactive,,,,36.8 µM (active),,42.9 µM (active),36.8 µM (active),,
Oc1ccc(Cl)cc1Sc1cc(Cl)ccc1O,,,,,,,,,31.8 µM (active) and 8.26 µM (active),46 µM (active) and 21.2 µM (active),53.9 µM (active) and 15.2 µM (active),72.3 µM (active) and 32.1 µM (active),65 µM (active) and 28.6 µM (active),31.3 µM (active) and 23 µM (active),46 µM (active) and 23 µM (active),70.2 µM (active) and 23 µM (active)
CC(=O)OCCN(CCOC(C)=O)c1ccc(N=Nc2ccc([N+](=O)[O-])cc2C#N)cc1,inactive,inactive,inactive,inactive,inactive,inactive,inactive,inactive,,,,,,,,
CNCCCC1c2ccccc2C=Cc2ccccc21,inactive,inactive,inactive,inactive,inactive,inactive,inactive,inactive,,,,,,,,
CCOc1ccccc1O[C@H](c1ccccc1)[C@H]1CNCCO1,inactive,inactive,inactive,inactive,inactive,inactive,inactive,inactive,,,,,,,,
Cc1cc(O)c2c(c1)O[C@@]1(C)CC[C@H]3C(C)(C)CCCC34CO[C@@H]2[C@H]41 (stereo partly drawn),,,,,,,,,44.2 µM (active),43.7 µM (active),29.6 µM (active),30.6 µM (active),43.4 µM (active),31 µM (active),34.3 µM (active),20.8 µM (active)
CCCCC(CC)CN=C(N)NC(N)=NCCCCCCN=C(N)NC(N)=NCC(CC)CCCC (stereo not drawn),,,,,,,,,24.1 µM (active),33.9 µM (active),29.4 µM (active),37.3 µM (active),27.9 µM (active),32 µM (active),36.8 µM (active),31.6 µM (active)
Oc1c(Br)cc(Br)c2cccnc12,inactive,,inactive,inactive,,inactive,inactive,inactive,5.02 µM (active),,7.62 µM (active),,,,,

# Source: PubChem BioAssay (EPA / NIEHS)
